Calls of active or inactive are those of the source. Calls come from the whole dose curve; as a rule, active = well fitted activation curve with a large enough effect in the repeat runs; inconclusive = weak or mixed curves; inactive = flat fitted curve, though single readings scatter.
The compounds below were run against KiSS-1 receptor (Homo sapiens) (UniProt Q969F8) (assay: Human kisspeptin (KISS1R) small molecule agonists, calcium flux assay in KISS1R-HEK293 cells (AID 1920064)). Details: KISS1R-HEK293, calcium flux fluorescence, agonist; series mostly up to 76.8 µM; activation: at the top concentration.
Sequence of KiSS-1 receptor (Homo sapiens) (Q969F8 whole entry, looked up): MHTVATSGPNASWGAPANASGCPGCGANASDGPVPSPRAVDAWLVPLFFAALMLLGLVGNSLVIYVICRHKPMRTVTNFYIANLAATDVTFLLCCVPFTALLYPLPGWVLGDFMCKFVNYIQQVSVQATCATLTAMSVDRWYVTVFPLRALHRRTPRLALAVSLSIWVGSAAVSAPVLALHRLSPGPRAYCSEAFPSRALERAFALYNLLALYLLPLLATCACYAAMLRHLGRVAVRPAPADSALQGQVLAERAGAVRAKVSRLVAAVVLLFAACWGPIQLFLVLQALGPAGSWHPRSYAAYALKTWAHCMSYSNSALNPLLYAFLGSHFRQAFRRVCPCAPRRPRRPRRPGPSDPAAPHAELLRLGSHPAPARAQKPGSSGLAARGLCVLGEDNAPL
From the text: National Center for Advancing Translational Sciences [NCATS]
Division of Preclinical Innovation [DPI]
U.S. Environmental Protection Agency [EPA]
National Institutes of Environmental Health Sciences [NIEHS]
National Toxicology Program [NTP]
U.S. Food and Drug Administration [FDA]
Kisspeptin and its receptor KISS1R play key roles in mammalian reproduction due to their involvement in the onset of puberty and control of the hypothalamic-pituitary-gonadal axis such as regulates GnRH release from the hypothalamus. The kisspeptin/KISS1R system also plays a direct role in peripheral organs (including the ovary, testis, uterus, and placenta) and is implicated in reproductive diseases such as miscarriage and polycystic ovary syndrome (PCOS). Abnormal KISS1R activity is associated with abnormal puberty, infertility, endometriosis, and hormone-dependent tumors. The KISS1 receptor (KISS1R, also called GPR54), a G-protein-coupled receptor (GPCR), acts (through phospholipase C) to increase intracellular inositol trisphosphate and then release intracellular calcium stores. Cell-based KISS1R-HEK293 assay is using HEK293 cells that have been genetically engineered to express the human KISS1R, which activity can be measured by calcium signaling. A compound/drug can activate (agonist) KISS1R that can be monitored by levels of intracellular calcium.
KISS1R-HEK293 cells developed by Codex Corp contain human KISS1R gene, which was stably integrated into HEK 293 cells. The compound activation can be detected by fluorescence intensity via calcium flux assay. This cell line has been used to screen the Tox21 10K compound library to identify agonists of KISS1R.
KISS1R-Hek293 cells were dispensed at 1500 cells/4uL/well in 1536-well black wall/clear bottom plates using a multidrop dispenser. After the assay plates were incubated at a 37 C/5% CO2 incubator for 18 hours, 4 microL of Calcium Dye Solution was added to each well. The plates were incubated at 37 C for 1 hour. And then 23 nL of compounds dissolved in DMSO, positive controls, or DMSO only was transferred to the assay plate by a pin tool station. The fluorescence intensity in the plates was measured using FDSS 7000EX kinetic plate reader with a filter set of Ex/Em=480/540 for 3 min at 1 sec intervals. Each test compound was measured at 15 concentrations and in triplicates.
% is set by controls: 0 for no effect and ±100 for the full control effect.

Structure (SMILES)	activation
OCCN(CCO)CCN(CCO)CCO	-1.47% (inactive)
CCN(C(=O)c1cc(C)cc(OC[C@H](C)Nc2ccncc2)c1)C(C)C	4.46% [at 35.3 µM] (inactive)
CC(C)(C)C(=O)NCCCC(=O)O	-1.69% [at 35.3 µM] (inactive)
Cc1cc(CCCOc2c(C)cc(-c3noc(C(F)(F)F)n3)cc2C)on1	-0.164% [at 35.3 µM] (inactive)
Clc1cc(Cl)c(-c2c(Cl)c(Cl)cc(Cl)c2Cl)cc1Cl	-1.77% [at 35.3 µM] (inactive)
CCOc1ccc([N+](=O)[O-])cc1	0.0089% (inactive)
CCCC(=O)OCCC(C)C	0.0024% (inactive)
CCCC(=O)OCOC(=O)C1=C(C)NC(C)=C(C(=O)OC)C1c1cccc(Cl)c1Cl (stereo not given)	0.364% [at 35.3 µM] (inactive)
C1=CCC(c2ccccc2)CC1 (stereo not given)	1.4% (inactive)
Nc1nc(CC(=O)O)cs1	-5.64% (inactive)
OCC(F)(F)F	-0.526% (inactive)
N=C(N)c1ccc(OCCCOc2ccc(C(=N)N)cc2)cc1	-0.786% [at 35.3 µM] (inactive)
c1ccc(CCNc2nc(-c3ccccc3)cs2)cc1	5.07% [at 35.3 µM] (inactive)
CC/C=C\CCCCO	0.128% (inactive)
CCOC(=O)COc1ccc(C)cc1	5.12% (inactive)
CC(C)NCCCC1(C(N)=O)c2ccccc2-c2ccccc21	-0.841% [at 35.3 µM] (inactive)
CN1CCCC(n2nc(Cc3ccc(Cl)cc3)c3ccccc3c2=O)CC1 (stereo not given)	9.04% [at 35.3 µM] (inactive)
CC1(C)CC(OC(=O)CCCCCCCCC(=O)OC2CC(C)(C)NC(C)(C)C2)CC(C)(C)N1	3.13% [at 15.8 µM] (inactive)
NC1CCN(c2cccc(Cl)n2)CC1	0.0867% [at 35.3 µM] (inactive)
Cc1cc2c(cc1S(N)(=O)=O)S(=O)(=O)CCC2	0.218% [at 35.3 µM] (inactive)

Structure (SMILES)	activation
CC(C)NNC(=O)c1ccncc1	-1.63% [at 35.3 µM] (inactive)
CCCCCCCCCCC(=O)O	0.931% (inactive)
O=C(C1CCCCC1)N1CC(=O)N2CCCc3ccccc3C2C1 (stereo not given)	0.0245% [at 35.3 µM] (inactive)
CC/C=C\CCOC(C)=O	-1.06% (inactive)
CCC(=O)OC(=O)CC	0.385% (inactive)
N#C[C@@H]1CC(F)(F)CN1C(=O)CNC1CC2CCC(C1)N2c1ncccn1 (stereo not given in full)	7.88% (inactive)
O=[N+]([O-])c1ccc2[nH]ncc2c1	-0.535% (inactive)
CC(C)C[C@@H](N)C(=O)O	-0.242% [at 15.8 µM] (inactive)
NNc1nc(-c2ccc([N+](=O)[O-])cc2)cs1	0.966% (inactive)
CC(CN(C)C)C(C)(O)Cc1ccc(Cl)cc1 (stereo not given)	0.0515% [at 35.3 µM] (inactive)
COc1cc2c(cc1OC)CN(C(=O)[C@H](C)N[C@@H](CCc1ccccc1)C(=O)O)[C@H](C(=O)O)C2	-0.523% [at 35.3 µM] (inactive)
O=c1[nH]ncc2ccccc12	-0.32% (inactive)
CCCCc1nc(Cl)c(CO)n1Cc1ccc(-c2ccccc2-c2nn[nH]n2)cc1	-0.83% [at 35.3 µM] (inactive)
SC1CCCCC1	-1.42% (inactive)
O=C(O)/C=C/c1ccc(/C=C/C(=O)O)cc1	-2.74% [at 35.3 µM] (inactive)
Nc1nc(Cl)nc2c1ncn2[C@@H]1O[C@H](CO)[C@@H](O)[C@@H]1F	2.55% [at 35.3 µM] (inactive)
[O]=[Mo](=[O])=[O]	-1.57% [at 15.8 µM] (inactive)
CC(C)CC(=O)C1C(=O)c2ccccc2C1=O	-2.27% (inactive)
CC1CCC(C(C)CS)CC1S (stereo not given)	0.0957% (inactive)
CCOC(=O)[C@H](O)[C@@H](O)C(=O)OCC	1.48% (inactive)

— PubChem BioAssay (Tox21)
